Out of some 310,000 compounds screened, about 14,000 (4.5%) showed an effect of 50% or more. Effects have a minus sign here. The list comes from a sample in which strong results are over-represented; it also holds similar structures and randomly drawn compounds.
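Further: peak tail current of the secondary pulse compared with the same well before compound.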

The target in the assay is human ether-à-go-go-related gene (hERG) potassium channel (human, UniProt Q12809). The assay can be described thus: primary screen, population patch clamp on CHO cells stably expressing hERG; higher = less effect of the substance.
human ether-à-go-go-related gene (hERG) potassium channel, sequence (Q12809 whole entry, looked up): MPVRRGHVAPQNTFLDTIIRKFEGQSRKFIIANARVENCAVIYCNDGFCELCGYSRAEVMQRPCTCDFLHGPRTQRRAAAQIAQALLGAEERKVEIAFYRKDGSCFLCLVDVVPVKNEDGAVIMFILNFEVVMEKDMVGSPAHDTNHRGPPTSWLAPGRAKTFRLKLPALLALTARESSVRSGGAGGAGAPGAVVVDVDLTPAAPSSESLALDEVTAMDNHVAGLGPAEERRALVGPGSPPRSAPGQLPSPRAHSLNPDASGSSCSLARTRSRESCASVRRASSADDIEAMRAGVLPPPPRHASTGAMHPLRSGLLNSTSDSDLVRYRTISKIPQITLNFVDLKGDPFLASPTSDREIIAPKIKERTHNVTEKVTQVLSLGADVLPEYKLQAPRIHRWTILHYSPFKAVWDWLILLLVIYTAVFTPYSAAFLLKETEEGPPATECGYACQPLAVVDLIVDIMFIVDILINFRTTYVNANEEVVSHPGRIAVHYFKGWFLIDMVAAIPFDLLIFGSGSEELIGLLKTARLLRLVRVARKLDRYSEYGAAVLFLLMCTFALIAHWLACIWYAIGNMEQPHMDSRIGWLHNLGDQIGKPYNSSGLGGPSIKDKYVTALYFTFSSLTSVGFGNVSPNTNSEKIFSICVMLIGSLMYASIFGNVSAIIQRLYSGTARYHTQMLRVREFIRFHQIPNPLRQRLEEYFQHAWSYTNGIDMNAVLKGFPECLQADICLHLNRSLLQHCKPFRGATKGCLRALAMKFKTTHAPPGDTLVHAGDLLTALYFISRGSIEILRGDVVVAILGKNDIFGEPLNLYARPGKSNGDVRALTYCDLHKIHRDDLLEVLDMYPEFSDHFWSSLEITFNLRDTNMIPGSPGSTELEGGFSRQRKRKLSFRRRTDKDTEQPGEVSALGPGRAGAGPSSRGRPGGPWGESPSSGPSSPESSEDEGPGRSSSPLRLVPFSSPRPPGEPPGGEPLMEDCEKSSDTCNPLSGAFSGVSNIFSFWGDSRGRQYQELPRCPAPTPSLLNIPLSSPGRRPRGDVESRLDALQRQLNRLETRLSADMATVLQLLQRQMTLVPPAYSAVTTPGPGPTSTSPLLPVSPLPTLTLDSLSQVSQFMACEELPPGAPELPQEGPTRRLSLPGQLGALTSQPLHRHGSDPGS
Take `COc1cccc(N2CCN(S(=O)(=O)c3ccc4c(c3)CC(C)N4C(=O)C3CC3)CC2)c1` (stereo not shown): the “hERG current change (%, negative = inhibition) at 10uM” value amounted to 17.8%. With `COCC(C)NC(=O)CSc1ncnc2sc(-c3ccccc3)cc12` (stereo not shown) the figure was -10.1%.

Take `O=C(C(=O)N1CCN(Cc2ccc3c(c2)OCO3)CC1)c1c[nH]c2ccccc12`: the “hERG current change (%, negative = inhibition) at 10uM” value was -11.6%. The result for `Cc1ccc(O)c(C2=Nc3ccccc3N=C(c3cccc([N+](=O)[O-])c3)C2)c1` reads 20.9%; that for `CC1CCN(C(=O)Cn2c(=O)n(Cc3ccc4c(c3)OCO4)c(=O)c3ccccc32)CC1`, -18.5%; that for `OCC(CO)(CO)n1cnnn1`, 12.3%.

In the case of `CCOC(=O)C1CCN(C(=O)COC(=O)c2oc3ccc(OC)cc3c2C)CC1`, the “hERG current change (%, negative = inhibition) at 10uM” value is -55.6%. For `O=C(O)c1cc(-c2cccs2)nc2ccc(F)cc12`, the “hERG current change (%, negative = inhibition) at 10uM” value was 13.2%. As for `O=C(NNc1ccnc2cc(Cl)ccc12)C1CCCCC1`, the “hERG current change (%, negative = inhibition) at 10uM” value is given as 16.1%.

For `COc1ccc(CCC(C)NCc2ccc(Cl)c(Cl)c2)cc1` (stereo not shown), the “hERG current change (%, negative = inhibition) at 10uM” value is -53.7%.

`O=C(NCc1ccccc1)N1CCN(c2ccccc2F)CC1`: the “hERG current change (%, negative = inhibition) at 10uM” value was 1.22%. With `O=C(Cc1cccs1)NCc1cccc(F)c1` the figure was 14.4%. With `CCn1c(=O)c2ccccc2n(Cc2cccc(C)c2)c1=O` the figure was 3.93%. As to `CCN(CC)S(=O)(=O)c1ccc(N2CCN(CCOc3ccc(OC)cc3)CC2)nc1`, the “hERG current change (%, negative = inhibition) at 10uM” value is -46.8%. With `Cc1ccc(-c2n[nH]c(=S)n2/N=C\c2ccco2)cc1`, the “hERG current change (%, negative = inhibition) at 10uM” value was 24.1%. For `O=C(C1CCN(C2CCN(Cc3cccc4c3OCO4)CC2)CC1)N1CCOCC1`, the “hERG current change (%, negative = inhibition) at 10uM” value is given as -34.7%. As to `O=C(CN1CCN(S(=O)(=O)c2ccc(Cl)cc2)CC1)Nc1ccc2c(c1)OCCO2`, the “hERG current change (%, negative = inhibition) at 10uM” value was -5.94%. With `COc1cccc(CSc2nnc(CSc3nc4nc(C)cc(C)n4n3)s2)c1`, the “hERG current change (%, negative = inhibition) at 10uM” value was -54.4%.

Regarding `Cc1nc2sccn2c(=O)c1S(=O)(=O)N1CCN(c2ccc(F)cc2)CC1`, the “hERG current change (%, negative = inhibition) at 10uM” value is reported as -70.2%.

Regarding `CN(CC1CCCCO1)C(=O)c1cc(COc2ccc(F)cc2Cl)on1` (stereo not shown), the “hERG current change (%, negative = inhibition) at 10uM” value is -87.1%. For `O=C(CSC1=NCCS1)Nc1ccnc2ccccc12`, the “hERG current change (%, negative = inhibition) at 10uM” value is reported as -5.91%. With `CCOC(=O)CSc1cc(C(F)(F)F)nc(-c2ccccn2)n1` the figure was -31.5%. The result for `Cc1cc(C)n(CC(O)COc2c(C)cccc2C)n1` (stereo not shown) reads -1.28%; that for `CN1C2C=C(N(C(=O)c3ccc(Cl)cc3)c3ccccc3)CC1CC2.Cl` (stereo not shown), -74%; that for `CCN1CCN(c2ncnc3scc(-c4ccc(C)cc4)c23)CC1`, -22.5%. As to `CCn1c(-c2c(Cl)c(C)nn2C)n[nH]c1=S`, the “hERG current change (%, negative = inhibition) at 10uM” value came to 10.9%. With `CCc1ncc(CN2CCCC(C(=O)Nc3cccc(-c4cccc(C)c4)c3)C2)cn1` (stereo not shown) the figure was -48.8%; with `Cc1cc2oc3ccc(NCCCn4ccnc4)cc3c(=O)c2cc1C`, 6.32%; with `COc1ccc(C)cc1N(CC(=O)N1CCCCCC1)S(C)(=O)=O`, 12.2%. The result for `O=C(NC1CCCCC1)c1cc(-c2ccc(O)cc2)on1` reads 0.886%; that for `O=Cc1cn(CC(O)CN2CCCCC2)c2ccccc12` (stereo not shown), 27.3%; that for `O=C(c1ccco1)N1CCc2ccccc21`, -3.68%. For the compound `COc1ccc(/C=N\NC(=O)c2ccc(=O)[nH]n2)cc1O`, the “hERG current change (%, negative = inhibition) at 10uM” value is on record as 18.4%. The result for `CCN1/C(=C/C(C)=C/c2sc3ccccc3[n+]2CC)Sc2ccccc21.[I-]` reads -78.8%. The result for `O=C(COC(=O)Cc1ccccc1)Nc1cc(S(=O)(=O)N2CCCCC2)ccc1Cl` reads -81.8%. For the compound `Cc1ccc(-c2nc(C#N)c(N3CCC(C(N)=O)CC3)o2)cc1`, the “hERG current change (%, negative = inhibition) at 10uM” value stood at -23.7%. With `O=C(CN1CCN(S(=O)(=O)c2ccccc2[N+](=O)[O-])CC1)NC(=O)NCc1ccco1` the figure was -5.96%. `CC(=O)c1ccc(N2CCN(C(=O)c3nn(C)c4c3CS(=O)(=O)c3ccccc3-4)CC2)cc1`: the “hERG current change (%, negative = inhibition) at 10uM” value is -64.5%.

`Cc1ccc(S(=O)(=O)N2CCC(=O)N(CCOCc3ccc(Cl)cc3)CC2)cc1`: the “hERG current change (%, negative = inhibition) at 10uM” value is recorded as -60.1%. With `CCC1=NN(C(=O)Cc2ccc([N+](=O)[O-])cc2)C(O)(c2ccncc2)C1` (stereo not shown) the figure was -11.9%; with `O=C(c1ccco1)N1CCN(Cc2ccc(Cl)cc2)CC1`, -14%. Turning to `CCOc1ccc(Br)cc1C(=S)N1CCCC1`, the “hERG current change (%, negative = inhibition) at 10uM” value stood at 9.29%. As to `O=C(O)c1nn(-c2cccc(C(F)(F)F)c2)ccc1=O`, the “hERG current change (%, negative = inhibition) at 10uM” value is given as 21.5%. The result for `Cc1ccc2sc(N(CCCN(C)C)C(=O)CCS(=O)(=O)c3ccccc3)nc2c1C` reads -6.04%; that for `CCc1ccc2c(CN(C)Cc3ccccc3OC)cc(=O)oc2c1.O=C(O)C(=O)O`, -21.3%; that for `Cc1c(CCOC(=O)C23CC4CC(CC(C4)C2)C3)sc[n+]1Cc1ccccc1.[Cl-]`, -8.89%. The result for `N/C(=N\OC(=O)/C=C/c1ccccc1)c1cccnc1` reads -5.4%.

For the compound `CC(C)(C)OC(=O)NCCCCCNC(=O)c1[nH]cnc1C(=O)Nc1ccccc1`, the “hERG current change (%, negative = inhibition) at 10uM” value is -53.2%. The result for `Cc1cccc(CCNC(=O)CN(C)S(=O)(=O)c2cnc[nH]2)c1` reads 4.07%; that for `Cc1ccccc1NC(=O)Cn1c(NCC(C)O)nc2ccccc21` (stereo not shown), -2.11%.

With `C#Cc1ccc(CN2CCN(Cc3ccsc3)C(CCO)C2)cc1` (stereo not shown), the “hERG current change (%, negative = inhibition) at 10uM” value came out at -34.6%. With `Cc1cc(C)c(C(=O)N2CCCC(Nc3ccc(F)cc3)C2)o1` (stereo not shown) the figure was 9.39%. Consider `Cc1cc(C)n(-c2ccc(C(=O)OCC(=O)Nc3ccc([N+](=O)[O-])cc3)cc2)n1`, for which the “hERG current change (%, negative = inhibition) at 10uM” value is -10.6%. Consider `CS(=O)(=O)c1ccccc1C(=O)NCCC(c1ccccc1)c1ccccc1`, for which the “hERG current change (%, negative = inhibition) at 10uM” value is -51.9%. Turning to `CC1c2cccn2CCN1S(=O)(=O)c1ccc(F)cc1` (stereo not shown), the “hERG current change (%, negative = inhibition) at 10uM” value is recorded as -52.3%. As for `Cc1ccc(/C=N/n2c(COc3ccccc3)n[nH]c2=S)s1`, the “hERG current change (%, negative = inhibition) at 10uM” value is given as 14.6%.

For `CCN(Cc1ccc(OC)c(F)c1)C(=O)c1cc2ccccc2o1`, the “hERG current change (%, negative = inhibition) at 10uM” value is recorded as -24.7%. With `COCCCNCC#CCOc1ccc(OC)cc1.O=C(O)C(=O)O` the figure was 0.922%. `CCCNC(=O)CCn1c(-c2ccc(C)cc2)cc(C(=O)OCC)c1C`: the “hERG current change (%, negative = inhibition) at 10uM” value is -6.08%. With `COc1cc(CNCc2ccccn2)ccc1OCC(=O)NC1CCCCC1.Cl` the figure was -14.5%; with `CCC(C)(C)n1nnnc1C(C(C)C)N1CCC(C(N)=O)CC1` (stereo not shown), 10.4%.

`Cc1ccc(S(=O)(=O)N2CCN(S(=O)(=O)c3ccc4c(c3)OCCO4)CC2)cc1`: the “hERG current change (%, negative = inhibition) at 10uM” value is on record as 8.43%. The result for `S=c1[nH]nc(-c2ccccc2)n1/N=C/c1c[nH]c2ccccc12` reads 12.1%.

Consider `CCOc1ccc(N2C(=O)CN=C2Nc2ccccc2F)cc1`, for which the “hERG current change (%, negative = inhibition) at 10uM” value is 5.08%.

Consider `COc1ccc(C(=O)Nc2cc([N+](=O)[O-])ccc2N2CCCC2)cc1`, for which the “hERG current change (%, negative = inhibition) at 10uM” value is listed as -1.57%. Regarding `C/C=C/C(=O)N1CC2(CC(c3cccc(NC(=O)COc4ccc(Cl)cc4)c3)=NO2)C[C@@H]1C(N)=O` (stereo partly shown), the “hERG current change (%, negative = inhibition) at 10uM” value came out at -41.4%. Regarding `CCCn1cc(NC(=O)c2cc(-c3ccccc3)on2)cn1`, the “hERG current change (%, negative = inhibition) at 10uM” value is recorded as -21.5%. The result for `O=C(CCN1N=C(c2ccccc2)CCC1=O)NCCCN1CCOCC1` reads 21.2%.

`O=C(Nc1ccc(Cl)c(Cl)c1)N(CCCN1CCOCC1)Cc1cccs1`: the “hERG current change (%, negative = inhibition) at 10uM” value is -78%. The result for `Cc1noc(C)c1COC(=O)[C@@H](NC(=O)c1ccccc1Cl)C(C)C` reads 5.09%; that for `O=C(COC(=O)c1cc(S(=O)(=O)N2CCCC2)ccc1O)Nc1ccc(SC(F)F)cc1`, -57.5%. For `O=C(NCCSc1ccccc1)c1ccc(Br)cc1`, the “hERG current change (%, negative = inhibition) at 10uM” value is 13.5%. The result for `O=C(O)c1cccc2c(-c3ccccc3)c(-c3ccccc3)[nH]c12` reads 18.5%. With `CN(C)CCNC(=O)/C(=C/c1ccc(-c2cccc([N+](=O)[O-])c2)o1)NC(=O)c1ccccc1` the figure was -75.4%.

For the compound `Br.CCCN(CCC)C1CCc2cccc(O)c2C1` (stereo not shown), the “hERG current change (%, negative = inhibition) at 10uM” value amounted to -10.6%. The result for `Cc1ccccc1NC(=O)c1cnn(-c2ccccc2)c1NC(=O)c1ccco1` reads 0.329%; that for `Cc1noc(C)c1COC(=O)c1cccnc1Cl`, 3.21%. `O=C1c2ccccc2S(=O)(=O)c2cc(C(=O)N3CCN(c4ccc(Cl)cn4)CC3)ccc21`: the “hERG current change (%, negative = inhibition) at 10uM” value was -33.1%. `CC(C)N1C(=O)CCC1C(=O)NC1CCCC1` (stereo not shown): the “hERG current change (%, negative = inhibition) at 10uM” value was determined as -3.05%. For the compound `CCn1c(C2CC(=O)N(c3cc(C)cc(C)c3)C2)nc2ccccc21` (stereo not shown), the “hERG current change (%, negative = inhibition) at 10uM” value is recorded as -2.71%.

On to `O=C(c1cc2cc(F)ccc2[nH]1)N(Cc1cccnc1)CC1CCCN(C2CCCCC2)C1` (stereo not shown), for which the “hERG current change (%, negative = inhibition) at 10uM” value was -77.5%. The result for `CC(Oc1cccc(Cl)c1)C(=O)Nc1ccc(S(=O)(=O)NC2=NCCCCC2)cc1` (stereo not shown) reads -22.5%; that for `CCCn1c(N)c(C(=O)CN(C)CC(=O)Nc2cccc(F)c2)c(=O)[nH]c1=O`, -75.1%; that for `O=C(O)c1ccc(-n2nncc2-c2ccccc2)cc1`, 8.58%. The result for `O=C(O)C1CCCCC1C(=O)NCCCN1CCOCC1` (stereo not shown) reads -1.05%; that for `Cc1ccc(C(=O)NCCNc2ccc(Cl)cc2[N+](=O)[O-])o1`, -60%; that for `COC(=O)/C(=C\Nc1ccc(Cl)cc1Cl)NC(=O)c1ccc(OC)cc1`, 5.27%. For `Cc1cccc(N2CCN(C(=O)c3ccc4c(c3)NC(=O)C(CSCc3cccc(F)c3)N4)CC2)c1C` (stereo not shown), the “hERG current change (%, negative = inhibition) at 10uM” value stood at 15.9%.

The values are drawn from publication PMC4336329 (PLoS ONE, 2015).
